Measurements taken from ChEMBL document CHEMBL3988442, “University of Dundee, Small-Polar-MMV Screening Library” (2021).
For some assays here: Entries with a potency or affinity are not part of this list.

What was measured:
Set-up in all cases: scale not given: direction of the effect not stated beside the values
[1] = target: Protein translocase subunit SecA (Escherichia coli (strain K12)) (UniProt P10408); assay: Assay to Identify E. coli SecA ATPase Inhibitors; type: functional; settings: 30 µM
Chain of Protein translocase subunit SecA (Escherichia coli (strain K12)) (P10408 whole entry): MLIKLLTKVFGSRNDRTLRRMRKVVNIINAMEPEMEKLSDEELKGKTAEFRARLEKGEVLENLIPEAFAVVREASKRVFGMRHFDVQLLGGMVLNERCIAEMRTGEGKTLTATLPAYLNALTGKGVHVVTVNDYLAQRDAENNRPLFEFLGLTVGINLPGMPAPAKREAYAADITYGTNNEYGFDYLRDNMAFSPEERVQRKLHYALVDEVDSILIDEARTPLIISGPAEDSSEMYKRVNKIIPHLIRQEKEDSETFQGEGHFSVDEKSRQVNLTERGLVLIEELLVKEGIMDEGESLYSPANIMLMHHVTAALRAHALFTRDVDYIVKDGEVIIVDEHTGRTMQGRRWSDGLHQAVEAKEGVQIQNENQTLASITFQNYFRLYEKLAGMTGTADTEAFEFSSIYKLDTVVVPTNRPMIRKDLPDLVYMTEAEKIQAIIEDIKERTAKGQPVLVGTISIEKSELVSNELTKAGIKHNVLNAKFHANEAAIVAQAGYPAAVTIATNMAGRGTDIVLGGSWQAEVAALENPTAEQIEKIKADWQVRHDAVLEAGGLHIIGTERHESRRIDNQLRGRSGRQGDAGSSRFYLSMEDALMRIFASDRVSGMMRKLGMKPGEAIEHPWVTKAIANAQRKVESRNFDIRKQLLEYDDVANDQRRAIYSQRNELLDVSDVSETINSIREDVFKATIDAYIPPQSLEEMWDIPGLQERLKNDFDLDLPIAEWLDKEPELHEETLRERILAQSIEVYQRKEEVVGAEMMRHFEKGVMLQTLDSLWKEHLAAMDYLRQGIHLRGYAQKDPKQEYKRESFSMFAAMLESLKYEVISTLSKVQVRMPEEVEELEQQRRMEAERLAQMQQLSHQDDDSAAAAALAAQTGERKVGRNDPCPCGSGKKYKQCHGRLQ

[2] = target: T1, Ubiquitin-activating enzyme e1, putative (Leishmania donovani (strain BPK282A1)) (UniProt E9BSI1); assay: Leishmania donovani Ubiquitin Activating Enzyme (LdE1); type: functional; settings: 30 µM
T1 sequence (whole entry): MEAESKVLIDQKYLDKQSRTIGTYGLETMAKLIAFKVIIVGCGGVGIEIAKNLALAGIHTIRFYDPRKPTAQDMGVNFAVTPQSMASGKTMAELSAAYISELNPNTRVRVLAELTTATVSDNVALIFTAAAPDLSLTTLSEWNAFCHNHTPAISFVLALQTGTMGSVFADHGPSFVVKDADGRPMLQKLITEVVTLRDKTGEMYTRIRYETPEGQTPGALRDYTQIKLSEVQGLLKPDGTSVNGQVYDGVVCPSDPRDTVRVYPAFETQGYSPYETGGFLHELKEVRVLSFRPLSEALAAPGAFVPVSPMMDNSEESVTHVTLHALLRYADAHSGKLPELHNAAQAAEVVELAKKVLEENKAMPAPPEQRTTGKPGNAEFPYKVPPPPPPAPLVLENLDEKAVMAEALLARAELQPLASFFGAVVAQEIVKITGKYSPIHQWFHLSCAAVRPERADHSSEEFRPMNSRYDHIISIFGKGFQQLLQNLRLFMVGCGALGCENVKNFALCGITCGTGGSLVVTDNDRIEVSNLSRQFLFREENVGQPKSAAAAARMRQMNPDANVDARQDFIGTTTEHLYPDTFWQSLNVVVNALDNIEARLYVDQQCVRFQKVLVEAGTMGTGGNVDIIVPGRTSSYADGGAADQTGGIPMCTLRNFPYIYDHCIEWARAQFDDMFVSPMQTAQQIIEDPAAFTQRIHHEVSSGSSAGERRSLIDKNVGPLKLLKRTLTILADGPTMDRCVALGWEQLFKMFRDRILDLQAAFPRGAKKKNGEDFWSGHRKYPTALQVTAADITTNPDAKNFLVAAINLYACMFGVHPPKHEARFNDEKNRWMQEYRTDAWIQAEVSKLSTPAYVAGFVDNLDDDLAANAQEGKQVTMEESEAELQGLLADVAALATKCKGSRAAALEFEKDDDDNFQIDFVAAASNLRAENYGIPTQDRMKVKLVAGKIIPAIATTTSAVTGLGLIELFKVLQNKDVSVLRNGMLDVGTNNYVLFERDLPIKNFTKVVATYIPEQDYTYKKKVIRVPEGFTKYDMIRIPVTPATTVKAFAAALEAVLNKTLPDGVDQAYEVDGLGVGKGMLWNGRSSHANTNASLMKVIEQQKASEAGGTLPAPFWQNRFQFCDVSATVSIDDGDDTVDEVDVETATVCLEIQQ

[3] = target: AMP-activated protein kinase, AMPK (Homo sapiens) (UniProt P54646+O43741+P54619+Q9UGJ0+Q9Y478+Q13131+Q9UGI9); assay: AMP-dependent Kinase enzyme assay. An in vitro enzyme assay that detects ADP turnover that is directly proportional to AMPK activity. This uses naive AMPK that is activated during the assay with MK-8722; type: functional; settings: 30 µM
[4] = target: Sialic acid-binding Ig-like lectin 9 (Homo sapiens) (UniProt Q9Y336); assay: Hs-Siglec9 ALPHAscreen SOP 20170721; settings: 10 µM
Chain of Sialic acid-binding Ig-like lectin 9 (Homo sapiens) (Q9Y336 whole entry): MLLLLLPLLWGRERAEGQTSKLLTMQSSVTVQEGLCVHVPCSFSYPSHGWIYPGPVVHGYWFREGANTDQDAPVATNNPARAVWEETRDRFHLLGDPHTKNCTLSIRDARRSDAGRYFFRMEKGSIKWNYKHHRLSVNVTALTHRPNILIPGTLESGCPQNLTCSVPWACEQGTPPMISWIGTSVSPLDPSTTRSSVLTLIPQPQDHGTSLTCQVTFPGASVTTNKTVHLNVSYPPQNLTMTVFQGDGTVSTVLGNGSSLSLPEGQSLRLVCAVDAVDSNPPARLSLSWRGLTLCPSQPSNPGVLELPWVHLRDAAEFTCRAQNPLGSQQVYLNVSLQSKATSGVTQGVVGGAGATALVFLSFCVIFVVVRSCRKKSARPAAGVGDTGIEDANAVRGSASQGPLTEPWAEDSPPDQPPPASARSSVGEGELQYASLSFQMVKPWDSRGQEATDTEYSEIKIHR

Trypanosoma cruzi = assay: Trypanosoma cruzi phosphomannomutase and mannose-1-phosphate guanylyltransferase assay; type: functional; settings: 10 µM
[5] = target: T2, Arginase-2, mitochondrial (Homo sapiens) (UniProt P78540); assay: in vitro enzyme assay to detect the production of urea directly proportional to the activity of Arginase II; type: functional; settings: 33.3 µM; note: in the data most compounds retested in dose-response had high values
T2 sequence (whole entry): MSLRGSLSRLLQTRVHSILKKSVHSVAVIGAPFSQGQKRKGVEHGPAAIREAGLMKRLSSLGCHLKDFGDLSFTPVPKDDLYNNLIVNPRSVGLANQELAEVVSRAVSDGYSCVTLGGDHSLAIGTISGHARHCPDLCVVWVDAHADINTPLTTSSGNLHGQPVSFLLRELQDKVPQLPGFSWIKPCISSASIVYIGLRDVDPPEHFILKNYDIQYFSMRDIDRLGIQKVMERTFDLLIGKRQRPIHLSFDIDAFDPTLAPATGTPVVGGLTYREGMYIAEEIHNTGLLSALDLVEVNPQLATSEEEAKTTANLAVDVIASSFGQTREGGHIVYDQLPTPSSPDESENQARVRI

[6] = target: T3, Proteasome subunit beta (Trypanosoma cruzi) (UniProt O96673); assay: Trypanosoma cruzi proteasome chymotrypsin-like activity (TcProtChymo) assay.; note: in the data most compounds retested in dose-response had high values; type: functional; settings: 9.37 µM
T3 sequence (whole entry): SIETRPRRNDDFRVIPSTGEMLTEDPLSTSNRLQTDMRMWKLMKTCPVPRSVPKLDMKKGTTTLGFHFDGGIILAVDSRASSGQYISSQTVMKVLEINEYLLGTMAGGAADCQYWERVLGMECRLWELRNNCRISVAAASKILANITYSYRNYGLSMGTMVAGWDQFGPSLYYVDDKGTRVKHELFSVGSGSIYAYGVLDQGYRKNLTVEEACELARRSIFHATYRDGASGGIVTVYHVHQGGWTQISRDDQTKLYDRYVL

Homo sapiens = species: Homo sapiens; assay: To identify inhibition of the IFN signalling (Jak-Stat) pathway via expression of an eGFP reporter gene under the control of an IFN-stimulated response element (ISRE) containing MxA promoter.; type: functional; settings: 30 µM
[7] = target: T4, Tyrosyl-tRNA synthetase, putative (Trypanosoma cruzi (strain CL Brener)) (UniProt Q4DSP6); assay: Trypanosoma cruzi tyrosyl tRNA synthetase (TcYRS) _High Tyrosine SOP; type: functional; settings: 30 µM; note: in the data most compounds retested in dose-response had high values
T4 sequence (whole entry): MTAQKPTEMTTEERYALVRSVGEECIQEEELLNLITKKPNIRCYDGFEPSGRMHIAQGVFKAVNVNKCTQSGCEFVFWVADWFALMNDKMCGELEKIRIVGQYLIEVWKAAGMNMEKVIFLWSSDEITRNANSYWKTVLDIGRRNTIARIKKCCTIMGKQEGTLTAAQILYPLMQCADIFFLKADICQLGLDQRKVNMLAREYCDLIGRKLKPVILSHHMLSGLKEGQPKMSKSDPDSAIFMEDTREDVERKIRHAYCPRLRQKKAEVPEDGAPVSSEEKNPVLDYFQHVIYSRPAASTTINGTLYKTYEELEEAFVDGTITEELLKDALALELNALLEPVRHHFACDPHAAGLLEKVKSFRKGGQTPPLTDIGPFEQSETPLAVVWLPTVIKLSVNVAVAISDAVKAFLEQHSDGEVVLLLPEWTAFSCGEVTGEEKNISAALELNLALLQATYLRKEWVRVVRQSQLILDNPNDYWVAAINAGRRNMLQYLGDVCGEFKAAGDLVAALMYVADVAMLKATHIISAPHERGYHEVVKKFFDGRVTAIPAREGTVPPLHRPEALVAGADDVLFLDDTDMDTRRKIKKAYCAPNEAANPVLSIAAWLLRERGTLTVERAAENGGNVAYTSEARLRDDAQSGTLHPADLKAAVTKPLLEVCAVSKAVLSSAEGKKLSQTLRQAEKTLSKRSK

[8] = target: T4, Tyrosyl-tRNA synthetase, putative (Trypanosoma cruzi (strain CL Brener)); assay: Trypanosoma cruzi tyrosyl tRNA synthetase (TcYRS) SOP; type: functional; settings: 30 µM
[9] = target: Chromo domain-containing protein 1 (Saccharomyces cerevisiae (strain ATCC 204508 / S288c) (Baker's yeast)) (UniProt P32657); assay: ScCHD-1 Enzyme Inhibition Assay; type: functional; settings: 30 µM; note: in the data most compounds retested in dose-response had high values
Chain of Chromo domain-containing protein 1 (Saccharomyces cerevisiae (strain ATCC 204508 / S288c) (Baker's yeast)) (P32657 whole entry, the tested form may be a part): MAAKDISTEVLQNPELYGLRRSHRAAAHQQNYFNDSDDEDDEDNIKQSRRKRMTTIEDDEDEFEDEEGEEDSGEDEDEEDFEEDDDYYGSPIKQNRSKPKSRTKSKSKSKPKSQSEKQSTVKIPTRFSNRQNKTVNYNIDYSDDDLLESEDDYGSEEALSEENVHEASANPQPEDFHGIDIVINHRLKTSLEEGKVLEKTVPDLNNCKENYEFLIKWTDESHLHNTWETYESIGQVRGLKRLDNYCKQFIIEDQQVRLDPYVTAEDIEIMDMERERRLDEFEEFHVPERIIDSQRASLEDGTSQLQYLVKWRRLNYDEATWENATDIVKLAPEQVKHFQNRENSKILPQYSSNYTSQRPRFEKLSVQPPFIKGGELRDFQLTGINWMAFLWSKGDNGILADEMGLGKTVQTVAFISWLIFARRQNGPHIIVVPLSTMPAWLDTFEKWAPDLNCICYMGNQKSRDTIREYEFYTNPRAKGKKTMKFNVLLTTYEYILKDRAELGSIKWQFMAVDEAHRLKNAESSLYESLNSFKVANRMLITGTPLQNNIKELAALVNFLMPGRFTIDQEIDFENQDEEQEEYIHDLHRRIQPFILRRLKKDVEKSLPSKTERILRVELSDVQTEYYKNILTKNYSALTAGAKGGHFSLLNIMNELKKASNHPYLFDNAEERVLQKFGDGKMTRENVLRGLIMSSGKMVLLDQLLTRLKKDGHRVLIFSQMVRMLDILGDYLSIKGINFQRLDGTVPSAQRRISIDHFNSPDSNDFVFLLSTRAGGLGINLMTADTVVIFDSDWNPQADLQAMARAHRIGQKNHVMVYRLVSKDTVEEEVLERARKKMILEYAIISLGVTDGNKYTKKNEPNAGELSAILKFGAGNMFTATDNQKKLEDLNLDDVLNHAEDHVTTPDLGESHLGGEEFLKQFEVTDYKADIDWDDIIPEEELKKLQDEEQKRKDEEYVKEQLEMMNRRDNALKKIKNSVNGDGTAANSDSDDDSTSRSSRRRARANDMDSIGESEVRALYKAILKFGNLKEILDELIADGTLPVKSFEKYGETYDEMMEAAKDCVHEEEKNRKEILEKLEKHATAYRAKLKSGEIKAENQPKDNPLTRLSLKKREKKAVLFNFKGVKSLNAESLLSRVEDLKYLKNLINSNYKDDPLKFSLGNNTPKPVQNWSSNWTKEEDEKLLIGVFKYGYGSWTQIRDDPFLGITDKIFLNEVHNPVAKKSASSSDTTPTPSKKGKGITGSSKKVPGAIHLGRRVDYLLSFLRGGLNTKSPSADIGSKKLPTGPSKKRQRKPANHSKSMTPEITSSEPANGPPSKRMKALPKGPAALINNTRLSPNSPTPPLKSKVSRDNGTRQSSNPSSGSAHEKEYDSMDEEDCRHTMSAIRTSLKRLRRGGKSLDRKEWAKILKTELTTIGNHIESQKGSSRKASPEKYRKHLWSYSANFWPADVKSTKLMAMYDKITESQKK

SMILES | Percent Effect [1] [%] | Percent Effect [2] [%] | Percent Effect [3] [%] | Percent Effect [4] [%] | Percent Effect (Trypanosoma cruzi) [%] | Percent Effect [5] [%] | Percent Effect [6] [%] | Percent Effect (Homo sapiens) [%] | Percent Effect [7] [%] | Percent Effect [8] [%] | Percent Effect [9] [%]
COC[C@@]12CCO[C@@H]1CCN(C(=O)Cc1ccccc1F)C2 | 0.597 | 19.2 | -6.38 | 8.82 | -0.595 | -3.19 | 12.2 | 5.78 | 8.33 | 11.1 | -3.06
CC(C)n1ncc2cc(NC(=O)N3CCC(N4CCCC4)C3)cnc21 (configuration not stated) | -1.2 | -5.41 | -12.5 | 7.73 | 4.74 | -5.73 | 12 | 3.87 | -7.92 | 23.2 | -5.17
Cc1nc(CN(C)C(=O)Nc2cnn(CC3CCCO3)c2)cs1 (configuration not stated) | -3.47 | -5.41 | -27.6 | 1.65 | -0.965 | 0.952 | 5.86 | 15 | -6.88 | -9.76 | 0.495
O=C1COC2(CCN(Cc3ccc(F)cc3)CC2)CN1 | -4.15 | 2.7 | 2.05 | -2.96 | 6.25 | -0.417 | 10.2 | -6.9 | 5.94 | 15.8 | -6.08
CC(CNC(=O)N1CCN(CC(F)F)CC1)Cc1cccs1 (configuration not stated) | -7.32 | 2.7 | 3.08 | 1.71 | -1.17 | 2.08 | 6.34 | -5.03 | 8.91 | 1.22 | -2.29
Cc1ccc(CN2CCc3ncnc(-c4ccc(F)cc4)c3CC2)o1 | -0.438 | 5.33 | 3.65 | 4.4 | -1.93 | -50.4 | 12.5 | -0.337 | 1.04 | 12.5 | -9.77
COc1ccc(CC(=O)N2CCCN(c3ccc(C#N)cc3)CC2)cc1 | -3.96 | -5.26 | 8.87 | -0.428 | -5.75 | -8.28 | 11.8 | -1.35 | -3.19 | 2.6 | -7.99
Cc1ccn(-c2ccccc2NCc2ccccn2)n1 | -1.21 | 0 | 23.2 | 4.37 | 3.13 | 2.27 | 0.532 | 2.69 | 4.3 | 10 | -1.77
O=C([C@H]1CCCO1)N1CC[C@H](O)[C@@H]1Cc1ccncc1 | -0.613 | 5.2 | 0.39 | 3.47 | -2.07 | 8.39 | -1.57 | -7.18 | 4.23 | 1.28 | -0.313
Fc1cccc(-c2nc(CN3CCOC(Cn4cncn4)C3)co2)c1 (configuration not stated) | -1.25 | 0 | 1.03 | 1.46 | 8.97 | -1.14 | 4.67 | -3.37 | 0.493 | 3.8 | -3.88
CN(CC(F)(F)F)C(=O)C1CSCN1C(=O)OC(C)(C)C (configuration not stated) | -2.64 | 2.74 | -4.74 | -3.23 | -3.33 | 2.27 | 11.9 | 2.3 | 1.07 | 7.5 | -1.01
Cc1ccc(-c2noc(CN3CCOC(Cn4cncn4)C3)n2)cc1 (configuration not stated) | -4.95 | -5.41 | 0.576 | 2.63 | 2.14 | -2.03 | -1.79 | 8.27 | 2.97 | -1.22 | 5.54
CNC(=O)[C@@]12CCO[C@@H]1CCN(Cc1scnc1C)C2 | 3.6 | 7.79 | 9.91 | -13.5 | -7.4 | 7.1 | 20.4 | 5.25 | 5.29 | 6.41 | -8.35
CCC(CNC(=O)c1ccc(=O)[nH]n1)N1CCc2ccccc2C1 (configuration not stated) | 0.395 | 13.5 | -10.4 | 10.4 | 3.48 | 11.4 | 17.9 | 2.58 | 7.94 | 12.2 | -3.16
c1ccc2oc(CCCN3CCOC(Cn4cccn4)C3)nc2c1 (configuration not stated) | -3.85 | 5.2 | 0.772 | 0.668 | 6.56 | -3.16 | 0.889 | 7.24 | 0 | 7.06 | 5.28
CC(C)Nc1ccc2nc(C3CCN(C(C)C)CC3)nn2c1 | -0.345 | 8.11 | -95.9 | -2.89 | 3.91 | 26.2 | 8.54 | 7.24 | 10.9 | 8.54 | -1.81
O=C(Cc1csc(-c2ccc(Cl)cc2)n1)NC(C(=O)O)c1ccccc1 (configuration not stated) | -2.32 | -1.33 | 10.5 | 1.1 | -3.73 | -9.68 | 14.6 | 0.509 | 1.06 | -2.56 | -10
CN(Cc1ccc(F)cc1)C(=O)NCC1(N2CCOCC2)CCSC1 (configuration not stated) | 2.92 | 16.2 | -0.11 | 22.3 | 2.12 | 1.43 | 15.9 | 14.5 | 3.7 | 17.1 | -8.64
CCNC(=O)C1CCN(Cc2csc(-c3ccc(C)o3)n2)CC1 | -0.895 | 11.4 | 2.01 | 2.17 | 2.97 | 1.5 | 14.1 | 27.6 | 7.29 | 20.2 | -26.4
O=C(c1cc(F)ccc1F)C1CCN(C(=O)c2ccc(=O)[nH]n2)CC1 | -2.7 | 13 | 0.316 | 0.809 | -3.43 | 2.32 | 7.52 | 15.8 | 3.81 | 18.8 | -6.34
c1ccc(Cn2cc3c(n2)C(CNCc2ccco2)OCC3)nc1 (configuration not stated) | -3.96 | 2.7 | 0.188 | 3.43 | -4.49 | 4.17 | 2.79 | -8.58 | 4.95 | 11 | -1.79
COc1c(C2CCCN2C(=O)c2ccnc(N(C)C)c2)c(C)nn1C (configuration not stated) | -4.71 | 5.2 | 4.01 | 13.2 | -4.21 | 2.74 | 5.58 | 14 | 4.76 | 7.06 | -20
